Compound activity: PubChem BioAssay, several laboratories
L major viab – reduces viability of Leishmania major promastigotes; 200,000 compounds, 9% hits; resazurin fluorescence viability; inhibition, % at 10 µM; in the data active = inhibition above about 50%;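 note: promastigotes grown with compound for 44 hours at 28 °C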
WT yeast gro inh – growth inhibition of WT yeast, mitochondrial fusion screen. mitochondrial fusion phenotypic screen, WT strain. inhibition, % at 10 µM. 190,000 compounds, 2.1% hits. AID 1362; in the data active = inhibition above about 58%; tested in S. cerevisiae
Arbovirus anti – antivirals against arbovirus infection; arbovirus infection cell-based antiviral screen; 200,000 compounds, 0.37% hits; inhibition, % at 10 µM; in the data active = inhibition above about 30%
CHOP inh – inhibitors of CHOP induction in ER stress response; CHO-K1 CHOP-promoter luciferase, tunicamycin-induced, 15-18 h; 220,000 compounds, 3.8% hits; inhibition, % at 10 µM;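 active = compounds that reduced the stress-induced luciferase reporter signal by more than about 70% of percent inhibition, limit read from the data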;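 note: 0% = tunicamycin plus vehicle and 100% = wells without tunicamycin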
* = called active by the depositor; x = no result shown. Rows were chosen to be rich in hits. Some 12% of all compounds tested hit in one or more screens of this group.

SMILES	L major viab	WT yeast gro inh	Arbovirus anti	CHOP inh
Cc1ccccc1C(=O)Oc1ccc(-c2csnn2)cc1	x	x	x	-17
CC(=O)c1ccc(OCC(O)CN2CCN(Cc3ccccc3)CC2)cc1 (configuration not stated)	94*	3	-6	-1
COCCCNC(=S)Nc1cccc(S(=O)(=O)NC2=NCCC2)c1	-1	-17	5	2
O=C(CCC1CCCCC1)Nc1c[nH]c(=O)[nH]c1=O	1	-7	-3	-9
N#Cc1cccc(S(=O)(=O)NCC(=O)OCC(=O)c2ccc[nH]2)c1	2	-14	10	4
Cc1ccc(Sc2nnc(Cc3ccccc3)c3ccccc23)cc1	39	27	-8	57
CCN(CCC(=O)Nc1cc([N+](=O)[O-])ccc1OC)Cc1ccccc1	67*	-6	-8	16
Cc1cc(C(=O)CSc2nnc(-c3ccc(Cl)cc3)n2CC2CCCO2)c(C)n1C (configuration not stated)	-2	68*	8	14
CCOC(=O)C1(Cc2cccc(OC)c2)CCN(CC2CC=CCC2)CC1 (configuration not stated)	92*	-3	-11	31
CC1CCN(CCCOc2ccc(Cl)cc2Br)CC1	87*	27	-15	23
CCc1ccc(/C=C2\Oc3c(ccc(O)c3CN3CCN(CCO)CC3)C2=O)cc1	x	x	x	3
Cn1c(=N)n(CC(=O)c2ccc(Br)s2)c2ccccc21	84*	12	-4	-16
CCN(Cc1ccccc1)S(=O)(=O)c1ccc(C(=O)Nc2nnc(-c3ccccc3OC)o2)cc1	99*	-18	-9	85*
COc1ccc(C2C(C(=O)Nc3cccnc3)=C(C)Nc3nc(-c4ccco4)nn32)cc1 (configuration not stated)	-10	2	3	10
Cc1c(Cl)cn2c(=O)cc(CN(C)Cc3nc4ccccc4c(=O)[nH]3)nc2c1Cl	6	6	6	20
O=C1CCc2cc(S(=O)(=O)N3CCN(Cc4ccc5c(c4)OCO5)CC3)ccc2N1	-1	-16	-1	-13
CO/N=C/c1ccc(N2CCCC2)c([N+](=O)[O-])c1	10	-1	-7	-14
CCOC(=O)CSc1nc2c(sc3ccccc32)c(=O)n1CCCN1CCOCC1	100*	3	-1	-4
COc1cc(CNCCCN2CCOCC2)cc(Br)c1OCc1ccc(Cl)cc1	100*	84	-21	-44
COCCN(C)Cc1cn(-c2ccc(F)cc2F)nc1-c1ccccc1C	11	7	1	-8
Cc1nnc(N2C(=O)c3oc4ccccc4c(=O)c3C2c2ccco2)s1 (configuration not stated)	-8	3	16	9
CCOc1cccc(-c2cc(-c3n[nH]c(=S)n3CC)c3ccccc3n2)c1	34	67*	-5	87*
O=C(Cc1cccs1)N/N=C\c1ccc([N+](=O)[O-])s1	100*	10	-17	-40
Cc1c(C(=O)NC(Cc2ccccc2)c2nc3ccccc3[nH]2)cccc1[N+](=O)[O-] (configuration not stated)	27	-4	33*	2
CSc1nc2ccc(NS(=O)(=O)c3ccc4c(c3)OCCO4)cc2s1	-4	18	32*	27
SMILES	L major viab	WT yeast gro inh	Arbovirus anti	CHOP inh
CCC(C)C(NC(=O)OC(C)(C)C)C(=O)NC(C)C(N)=O (configuration not stated)	-5	-8	-1	19
CCCN1C(=O)C2(C(C(=O)c3ccc(C)o3)=C(O)C(=O)N2CCCOC)c2ccccc21 (configuration not stated)	x	x	x	11
Cc1ccc2c(N)c(C(=O)N(c3ccccc3)c3ccccc3)sc2n1	26	5	-3	36
O=c1ccc(=O)n(-c2ccccc2)[nH]1	x	x	x	10
Cc1ccc2c(c1)N(CC(=O)OCC(=O)NCc1ccccc1)C(=O)CO2	-5	4	-1	-1
O=C(N/N=C/C=C/c1ccccc1)C1CC1c1ccccc1 (configuration not stated)	1	64*	2	44
C=CCNC(=S)NNC(=O)CC12CC3CC(CC(C3)C1)C2	x	x	x	-2
NC1=NC(=O)/C(=C/c2c(OS(=O)(=O)c3ccc(Cl)cc3)ccc3ccccc23)S1	61*	5	-4	94*
Cc1cccc(NC(=S)NC2CCCCCC2)c1C	82*	67	7	-15
CC1=NN(C(=O)c2csc(C(C)C)c2)C(O)(C(F)(F)F)C1 (configuration not stated)	5	-15	-14	12
COn1c(-c2ccc(Cl)cc2)nc2ccc(Cl)cc21	2	-1	0	74*
Cc1csc(Sc2ccc(S(=O)(=O)N3CCCC3)cn2)n1	-14	-5	0	18
CN1CCN(c2ccc(C(=O)c3ccccc3)cc2[N+](=O)[O-])CC1	81*	22	-19	16
C/C=C(\C)CN1CCN(c2ccccc2F)CC1	8	-1	9	18
CC(C)c1ccc(N=C(N)N=C(N)N)cc1	-4	-8	7	-12
CSc1nc(N(C)C)nc(N(C)C#N)n1	-2	11	0	16
CC1CCC(C(C)C)C(OC(=O)COC(=O)c2ccc(N)cc2)C1 (configuration not stated)	18	32	2	84*
COCc1cc(SC2CCCCC2)nc(C)n1	-5	12	1	8
CCOC(=O)C(C)On1c(-c2ccc(Cl)cc2)nc2ccc([N+](=O)[O-])cc21 (configuration not stated)	13	58	-24	72*
O=C(CCCCCCCCC(=O)N/N=C/c1ccco1)N/N=C/c1ccco1	1	9	-5	19
CCN=C(NCC)SC1CC(=O)N(c2ccc(OC)cc2)C1=O (configuration not stated)	-1	8	-2	24
Cc1c(/C=N/NC(=O)c2ccccc2O)c2ccccn2c1C(=O)c1ccc(F)cc1	59*	0	-28	4
Cc1nc2ncnn2c(N2CCN(C(c3ccccc3)c3ccccc3)CC2)c1C	68*	4	-30	7
Cc1ccc(NC(=O)CSc2nnc([C@H](C)NC(=O)OC(C)(C)C)o2)c(C)c1	x	x	x	-3
O=C(O)CCN1C(=O)/C(=C\c2ccncc2)SC1=S	9	-18	2	-7
SMILES	L major viab	WT yeast gro inh	Arbovirus anti	CHOP inh
CCC(C)(C)n1nnnc1C(c1ccncc1)N1CCC(Cc2ccccc2)CC1 (configuration not stated)	91*	5	15	38
COC(=O)c1ccc(Oc2nc(N3CCCCC3)nc(N3CCOCC3)n2)cc1	6	7	4	71*
Cn1c(CCN2CCN(c3ccccc3)CC2)nc2cc(NC(=O)c3ccco3)ccc21	13	76*	-8	-17
Nc1nc(N)nc(-c2ccc(Oc3ccccc3)cc2)n1	11	21	0	9
Clc1cccc(N2CCN(Cc3nc(-c4ccccc4)no3)CC2)c1	0	57	33*	69
Cc1nc2c(-c3ccc(F)cc3)c(C)nn2c(C)c1CCC(=O)N1CCN(c2ccccc2)CC1	1	39	-14	42
Cc1nn(-c2ccccc2)c(Cl)c1C(=O)Nc1nnc(C2CCCCC2)s1	10	6	-3	63
